The full list was thinned out, with hits kept by preference.
TDP1 cell noCPT: qHTS for Inhibitors of human tyrosyl-DNA phosphodiesterase 1 (TDP1): qHTS in cells in absence of CPT. DT40 Tdp1-/- hTDP1 cells, no CPT, ATP luminescence, 48 h. Potency, µM (titrated, usually from 46.2 µM), without a hit: at the top dose activity change, negative = growth inhibition, most hits filed as inhibitors. 420,000 tested, 15% active; further: potency means the concentration at half of the fitted maximal effect; nearly all actives have a fitted effect of over 55% in size
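Camptothecin absent (DMSO only). Human TDP1-complemented DT40 knockout cells, 400 cells/well, 37 °C for minimum 48 hr; ATP measured via CellTiter-Glo, 30 min dark incubation, luminescence.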
IL1B secr inh: qHTS for Inhibitors of Inflammasome Signaling: IL-1-beta AlphaLISA Primary Screen. THP-1 LPS/ATP IL-1B secretion, AlphaLISA, 16 h; stronger effect = lower value. activity change, % at 57.5 µM. 360,000 tested, 4.7% active; in the data active means activity change below about -50%; inconclusive means mostly about -30% to -49%
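THP-1 cells pretreated 1 hr with compounds (up to 57.5 uM final), then stimulated with LPS (250 ng/mL final) plus ATP (1.25 mM final); secreted IL-1B measured by AlphaLISA after 16 hr, decreased signal indicating inhibition.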
DT40 TDP1 CPT: qHTS for Inhibitors of human tyrosyl-DNA phosphodiesterase 1 (TDP1): qHTS in cells in presence of CPT | chicken DT40 Tdp1-/-;hTDP1 cells + 20 nM CPT, ATP luminescence, 48 h | 420,000 tested, 12% active | Potency, µM (series often up to 46.2 µM), for the others: at the top dose activity change, negative = growth inhibition, actives largely listed as inhibitors | AID 686979, 2013; further: potency means the concentration at half of the fitted maximal effect; nearly all actives have a fitted effect of over 55% in size
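Chicken DT40 Tdp1-/- cells stably complemented with human TDP1 were seeded at 400 cells/well in medium containing 20 nM camptothecin, exposed to pin-transferred compounds, and grown at 37 °C for at least 48 hr. Viability was read as ATP luminescence.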
HT1080-NT tox: qHTS for induction of synthetic lethality in tumor cells producing 2HG: qHTS for the HT-1080-NT fibrosarcoma cell line; Potency, µM (series often up to 46.1 µM), for inactives: at the highest dose activity, negative = less viability, actives largely listed as cytotoxic; AID 686970, 2013; HT-1080-NT fibrosarcoma viability, CellTiter-Glo ATP luminescence, 48 h; 360,000 tested, 1.6% active;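 further: NT is the 2HG producing partner of a matched IDH1 knockdown line; potency means the concentration at half of the fitted maximal effect; 0% = DMSO-treated cells and -100% = media-only wells without cells; nearly all actives have a fitted effect of over 55% in size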
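Viability by CellTiter-Glo luminescence after 48 h compound exposure at 37C of HT-1080-NT cells (750/well, RPMI, 5% FBS). % activity scaled between DMSO wells and medium-only wells, then curve-fitted and categorized by curve class.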
HT1080 IDH1KD tx: qHTS for induction of synthetic lethality in tumor cells producing 2HG: qHTS for the HT-1080-IDH1KD cell line. HT-1080 IDH1 knockdown viability, ATP luminescence, 48 h. Potency, µM (titrated, usually from 46.1 µM), without a hit: at the top dose activity, negative = toxicity, most hits filed as cytotoxic. 360,000 tested, 2% active;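 further: potency means the concentration at half of the fitted maximal effect; 0% = DMSO wells and -100% = cell-free medium wells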
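Viability of IDH1-knockdown HT-1080 fibrosarcoma cells was assessed by CellTiter-Glo after 48 h at 37 °C with titrated compound; concentration-effect curves were classified by fit quality and response size.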
12-LOX inh: Primary qHTS assay for inhibitors of human arachidonate 12S-lipoxygenase (ALOX12): Round 2; Potency, µM (top dose mostly 108 µM), inactives show at the highest dose activity change, negative = inhibition, actives largely listed as inhibitors; 580,000 tested, 1.1% active; Polyunsaturated fatty acid lipoxygenase ALOX12 (Homo sapiens), P18054; purified 12hLO, xylenol orange hydroperoxide absorbance; AID 1671190, 2021; further: potency means the concentration at half of the fitted maximal effect
Target sequence (P18054 whole entry, looked up): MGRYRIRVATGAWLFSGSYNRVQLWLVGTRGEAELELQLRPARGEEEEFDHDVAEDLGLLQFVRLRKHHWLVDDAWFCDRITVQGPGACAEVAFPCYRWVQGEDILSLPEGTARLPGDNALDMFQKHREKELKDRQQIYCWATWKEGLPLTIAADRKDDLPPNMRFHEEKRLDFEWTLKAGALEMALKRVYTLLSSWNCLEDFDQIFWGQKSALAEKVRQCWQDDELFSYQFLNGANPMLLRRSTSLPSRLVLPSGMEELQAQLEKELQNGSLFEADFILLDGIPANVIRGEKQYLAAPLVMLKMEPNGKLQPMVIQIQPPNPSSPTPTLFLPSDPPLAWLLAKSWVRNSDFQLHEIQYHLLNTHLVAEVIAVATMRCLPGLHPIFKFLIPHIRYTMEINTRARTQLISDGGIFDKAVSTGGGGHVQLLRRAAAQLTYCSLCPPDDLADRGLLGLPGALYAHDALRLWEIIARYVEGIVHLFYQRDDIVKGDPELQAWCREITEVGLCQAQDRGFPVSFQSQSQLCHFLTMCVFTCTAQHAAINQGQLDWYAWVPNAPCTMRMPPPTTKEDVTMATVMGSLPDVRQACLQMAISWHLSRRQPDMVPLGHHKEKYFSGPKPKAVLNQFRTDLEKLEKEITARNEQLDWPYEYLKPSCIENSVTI
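Hydroperoxide product was detected by ferrous iron/xylenol orange as the 573 to 405 nm absorbance ratio. Arachidonic acid at 40 uM (final) was turned over for 30 min at room temperature by 150 nM human 12hLO, pH 7.0 Hepes buffer, after 15 min compound preincubation.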
* = called active by the depositor; ? = inconclusive; . = no result shown; [ ] = remark or other dose. Unless noted, the call rests on the fitted dose curve; in most records, active means well fitted curve in the direction sought with a large enough effect; inconclusive means small, poorly fitted or top-dose-only effect, or another doubt; inactive means no such curve, though single readings can be large; an effect the other way counts as inactive or inconclusive. Unless noted, on the % scale 0 is the no-effect control and ±100 the full control effect.

SMILES	TDP1 cell noCPT	IL1B secr inh	DT40 TDP1 CPT	HT1080-NT tox	HT1080 IDH1KD tx	12-LOX inh
COc1ccc(-n2c(SCC(=O)NCc3ccc(C)cc3)nc3n[nH]c(C)c3c2=N)cc1	4.1µM*	.	6.5µM*	.	.	-5%
COc1nccnc1NS(=O)(=O)c1ccc(NC(=S)NC(=O)c2ccccc2)cc1	?	7	-12%	?	?	35µM*
CC(C)c1onc(C(=O)NCc2ccccc2)c1[N+](=O)[O-]	21µM*	-9	16µM*	-8%	-18%	7%
Cc1ccc(C(C)C)c(Oc2ccc(C#N)c(C#N)c2)c1	.	.	.	.	.	-3%
O=C/C=C/c1c(-c2ccccc2)cc2oc3ccccc3cc1-2	18µM*	-99*	?	-29%	21µM*	?
Cc1nc(/C(N)=N/OC(=O)c2c(-c3ccccc3Cl)noc2C)cs1	?	-89*	-26%	?	?	217%
COCCN1C(=O)[C@H]2CN(C(=O)c3ccncc3)C[C@H]2C1=O	.	.	.	.	.	38%
CC(C)(C)NC(=O)NC(=O)CN1CCN(c2ncc(C(F)(F)F)cc2Cl)CC1	18µM*	7	?	-2%	2%	-39%
NC(c1ccccc1)c1csc(Nc2cc(Oc3ccccc3)ncn2)n1 (stereo unspecified)	16µM*	-77*	18µM*	?	?	35µM*
COc1cccc(NC(=S)Nc2cc(C)cc(C)n2)c1	-22%	.	-1%	9%	5%	15%
CCOc1ccc(-n2nc(CO)c(C(=O)NCc3cccs3)n2)cc1	16µM*	.	?	.	.	-18%
COc1ccc(CCNS(=O)(=O)c2ccc(S(=O)(=O)N3CCCC3)cc2)cc1OC	?	-8	?	-24%	1%[9.24 µM]	-27%
Cc1ccccc1S(=O)(=O)Cc1ccc(C(=O)N2CCN(c3ccccc3F)CC2)o1	?	13	?	-8%	-4%	-14%
COC(=O)c1ccc(Cn2nc(-c3ccc(C)c(C)c3)ccc2=O)cc1	?	8	?	1%	-5%	-13%
CC(=O)NNC(=S)NCc1ccc(C)cc1	.	.	.	.	.	29%
Nc1ncnc2c1ncn2C1C[C@H](O)[C@@H](CO)O1 (stereo partly specified)	.	.	.	.	.	10%
COc1cc(/C=N/OCc2cccc(Br)c2)cc(OC)c1OC	.	.	.	.	.	6%
COC(=O)c1[nH]c(=O)c2ccccc2c1O	0%	-1	2.6µM*	20%	18%	.
COc1cc(OC)cc(C(=O)NCCCCc2ccccc2)c1	13µM*	10	?	-20%	-9%	-47%
C[C@H]1CCC(=O)N([C@H](CSc2ccc(Br)cc2)Cc2ccccc2)CC1	29µM*	?	18µM*	7%	7%	9%
O=C(CC1SC(=O)N(c2ccccc2)C1=O)Nc1ccccc1 (stereo unspecified)	-25%	18	16µM*	0%	?	0%
O=C(c1ccccc1)N(Cc1cccc2[nH]ccc12)C1CC1	.	.	.	.	.	-12%
CCOc1ccc(C2NC(=O)N(CC3CC3)C3=C2C(=O)OC3)cc1 (stereo unspecified)	.	.	.	.	.	27%
CCOC(=O)c1ccc(NC(=O)CCc2c(C)nn(-c3ccc(N4CCCCC4)nn3)c2C)cc1	.	.	.	.	.	-8%
COC(=O)c1cnc(Oc2ccc(NC(=O)NC(=O)c3ccccc3Cl)cc2)cc1C(F)(F)F	4.1µM*	8	?	2%	0%	85%
SMILES	TDP1 cell noCPT	IL1B secr inh	DT40 TDP1 CPT	HT1080-NT tox	HT1080 IDH1KD tx	12-LOX inh
CC(=O)c1cc(C(=O)N2CCC3(CC2)Nc2ccccc2NC3=O)[nH]n1	.	.	.	.	.	21%
O=C(Nc1cccc(S(=O)(=O)Nc2ccccc2F)c1)c1ccc2ccccc2n1	23µM*	-51*	?	-3%	-9%	?
CCOC(=O)C(NC(=O)c1ccccc1)C(=O)OCC	.	.	.	.	.	-7%
NS(=O)(=O)c1ccc(N/N=C/C=C/c2ccccc2)c([N+](=O)[O-])c1	.	.	.	.	.	16%
CCOc1ccc(CCNC(=O)c2ccc(Cn3c(=O)c4cccn4c4cccnc43)cc2)cc1	21µM*	.	13µM*	.	.	?
Cc1ccc(-c2nnc(NC(=O)CCS(=O)(=O)c3ccc(F)cc3)o2)c(C)c1	-6%	6	-6%	-14%	-8%	9%
CS(=O)(=O)c1ccc(/C=C2\C=Cc3ccccc32)cc1	20µM*	.	?	.	.	.
CCOc1ccc(CCNC(=O)c2cnc(C)cn2)cc1OCC	1%	14	-20%	5%	1%	.
Cc1ccccc1S(=O)(=O)N1CCn2c(nn(CC3CC3)c2=O)C1	.	.	.	.	.	8%

Screening data: PubChem BioAssay, National Center for Advancing Translational Sciences (NCATS)
